Source: PubChem (National Center for Advancing Translational Sciences (NCATS))
Shown are actives, neighbours in structure and some others; about 7.9% of the full set was active somewhere.
LASV entry inh: qHTS for Inhibitors of binding or entry into cells for Lassa Virus | actives 1.2% (n = 300,000) | Lassa virus pseudotype entry inhibition, cell reporter | Potency, µM (highest dose often 37.9 µM), inactives show top-dose activity change, negative = inhibition, actives largely listed as inhibitors; calls by dose curve; tested in HEK293 cells; further: potency means the concentration at half of the fitted maximal effect; nearly all actives have a fitted effect of over 50% in size
HCMV antiviral: qHTS Assay for inhibitors of the human cytomegalovirus (HCMV); activity change, negative = inhibition, % at 57.5 µM; HFF cells, HCMV-luciferase reporter, 72 h; active compounds read low; actives 4.5% (n = 410,000); in the data active means activity change below about -60%; inconclusive means no clear call, values can overlap the other calls; inactive means above about -39%
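Screen run at 2 compound doses on HFFs infected with reporter HCMV, MOI 1 PFU/cell. Luciferase activity from cell lysates at 72 h post infection gave inhibition relative to buffer-only and Salinomycin wells.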
Marburg entry inh: qHTS for inhibitors of binding or entry into cells for Marburg Virus | actives 1.8% (n = 300,000) | AID 540276, 2011 | Marburg virus pseudotyped entry inhibition, cell reporter | Potency, µM (series often up to 37.8 µM), for inactives: top-dose activity change, negative = inhibition, usual class: inhibitors; calls by dose curve; tested in HEK293 cells; further: potency means the concentration at half of the fitted maximal effect
FMDV antiviral: High Throughput Screening for Foot and Mouth Disease Virus Antivirals | Potency, µM (top dose mostly 57.9 µM), for inactives: top-dose activity change, negative = inhibition, actives largely listed as inhibitors | actives 1.2% (n = 410,000) | AID 1159524, 2015 | FMDV antiviral cell-based qHTS; calls by dose curve; tested in HEK293T cells; further: read-out not given here; potency means the concentration at half of the fitted maximal effect; nearly all actives have a fitted effect of over 45% in size
HCV inhibitor: qHTS Assay for Inhibitors of Hepatitis C Virus (HCV); Huh7.5.1 HCVcc-Cre infection, luciferase reporter, 44 h; Potency, µM (top dose mostly 41.8 µM), for inactives: at the top dose activity change, negative = inhibition, hits mostly inhibitors; actives 3.4% (n = 340,000); AID 651820, 2012; active means well fitted inhibition curve with a large enough effect; inconclusive means small, poorly fitted or top-dose-only effect, or another doubt; inactive means no such curve, though single readings can be large or run the other way; further: potency means the concentration at half of the fitted maximal effect
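1,000 cells/well; 4 h culture; + compound; + HCVcc-Cre (~0.5 moi); 44 h; luciferase substrate, RT 15 min; read 15 sec.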
Numbers without * were called inactive; ? = inconclusive; nt = no result shown; [ ] = another dose, or the depositor's remark. On the % scale 0 is the no-effect control and ±100 the full control effect.

SMILES	LASV entry inh	HCMV antiviral	Marburg entry inh	FMDV antiviral	HCV inhibitor
CCOC(=O)CCN1C(=O)[C@H]2[C@H]3[C@H](O)[C@H](O)C/C(=N\NC(=O)OCc4ccc(OC)cc4)[C@@H]3CC[C@H]2C1=O	nt	nt	12%[14.2 µM]	nt	nt
Cc1ccc(NS(=O)(=O)c2ccc(C(=O)NC3CCN(Cc4ccccc4)CC3)cc2)cc1	11µM*	-92*	?	?	?
CC(C(=O)NCCN1C(=O)S/C(=C\c2cccnc2)C1=O)N1C(=O)c2ccccc2C1=O (stereo not drawn)	-1%	-8	32%	-30%	7%
CCN(CC)C(=O)COc1ccc(/C(C)=N/Nc2ncc(Cl)cc2Cl)cc1	nt	-9	nt	-13%	11µM*
CCc1cccc(C)c1NC(=O)CN1CCN(S(=O)(=O)c2ccc(C(C)(C)C)cc2)CC1	-3%	-20	-24%[46.1 µM]	-24%	2µM*
CC1CCC(NC(=O)c2ccc(CSc3nc4ccncc4n3Cc3ccc(F)cc3)cc2)CC1 (stereo not drawn)	-12%[46.1 µM]	-93*	?	?	nt
Cc1ccc(NC(=O)CN2C(=O)c3ccccc3S2(=O)=O)c(C)c1	-20%[46.1 µM]	3	1%[46.1 µM]	13%	3%
Cc1ccc(C(=O)c2cn(CC(=O)NCc3ccccc3Cl)c3nc(C)ccc3c2=O)cc1	12%[46.1 µM]	-7	nt	-14%	nt
CC(=O)N1CCN(C(=O)CN2C(=O)NC(C)(c3ccc4ccccc4c3)C2=O)CC1 (stereo not drawn)	2%	-22	1%	-17%	-9%
NC(=O)COC(=O)c1ccccc1Nc1ccc(SC(F)F)cc1	?	-19	?	11%	27%
CNC(=O)Oc1ccc(-c2cn3cc(C)ccc3n2)cc1	0.32µM*	-24	0.65µM*	13µM*	?
Cc1ccc(C2c3c(-c4ccccc4O)n[nH]c3C(=O)N2Cc2ccncc2)cc1 (stereo not drawn)	-15%	-39	?	18%	?
Cc1ccc(NC(=O)CSc2n[nH]c(-c3ccccn3)n2)cc1	?	-12	4.5µM*	0%	?
COCc1cc(=O)[nH]c(Nc2nc(C)c3ccccc3n2)n1	6%	-102*	3%	21%	?
Cc1ccc(S(=O)(=O)NCc2ccc(C(=O)N3CCN(c4ccc([N+](=O)[O-])cc4)CC3)cc2)cc1	nt	-98*	nt	?	4µM*
CN1CCN(CCCNC(=O)Cn2c(-c3cccs3)cc3cc(Cl)ccc32)CC1	-23%[46.1 µM]	-69*	nt	-13%	nt
CN1C(=O)NC(=O)/C(=C\C=C\c2ccccc2[N+](=O)[O-])C1=O	?	-99*	?	?	?
CCN(CC)S(=O)(=O)c1cc(NC(=O)CNc2cccc(S(=O)(=O)N3CCCC3)c2)ccc1C	?	nt	?	?	0.56µM*
CCOC(=O)C(C)Sc1nc2c(cnn2-c2ccc(C)cc2)c(=O)[nH]1 (stereo not drawn)	-14%	-28	?	-12%	11µM*
CC(C)CCNc1nc2c(c(=O)[nH]c(=O)n2C)n1CC(O)COC(C)C (stereo not drawn)	0%	-66*	-13%	-3%	10%
COc1ccc(CCNC(=O)c2ccc3c(c2)CCN3S(=O)(=O)c2ccc(C)cc2)cc1	?	-31	-3%[46.1 µM]	-27%	nt
O=C(c1ccco1)N1N=C(c2ccc(Br)cc2)CC1c1ccco1 (stereo not drawn)	nt	147	nt	-29%	?
CCOC(=O)c1sc2nc(CC(=O)OC)nc(NCCN3CCOCC3)c2c1C	5%	?	?	-6%	?
Cc1cc(NC(=O)CSc2nc3c(sc4ccccc43)c(=O)n2CCc2ccccc2)n[nH]1	-16%	-15	-6%	2%	-1%
O=C(Nc1scc(-c2ccccc2)c1C(=O)O)c1ccccc1F	-11%[46.1 µM]	-23	?	-6%	14%
SMILES	LASV entry inh	HCMV antiviral	Marburg entry inh	FMDV antiviral	HCV inhibitor
CCN1CCN(CCNC(=O)c2ccc3nc(-c4cccc(C)c4)c(-c4cccc(C)c4)nc3c2)CC1	nt	-109*	nt	-19%	?
Clc1ccc(C2=CSC3=NCCN23)c(Cl)c1	?	-32	0%[46.1 µM]	0%	-16%
COC(=O)c1ccc(NC(=O)CCn2cccn2)cc1	11%[46.1 µM]	4	nt	6%	nt
Oc1ccccc1C=NN=C1c2ccccc2-c2ccccc21	?	45	8%	45%	8.9µM*
C[C@@H]1CCc2cc(F)cc3c(O)c(C(=O)NC[C@H]4CCCO4)c(=O)n1c23	nt	nt	-22%[46.1 µM]	nt	nt
CCCN(CCC)C[C@@H]1CCCCN1CCNC(=O)N1c2ccccc2C(=O)Nc2cccnc21	nt	nt	nt	-18%	nt
COc1cc(NC(=O)OCc2ccccc2)c2ncccc2c1	-5%[46.1 µM]	6	-19%[46.1 µM]	-9%	14µM*
CCCCOC(=O)n1c(=O)oc2ccccc21	18%	-101*	32%	17%	15%
COc1ccc(S(=O)(=O)N(C)c2ccc(C(=O)N3CCC(C(N)=O)CC3)cc2)cc1OC	8%	-100*	9%	-13%	?
Cc1ccccc1-n1nnnc1SCC(=O)Nc1ccc(N2CCN(C)CC2)cc1	nt	-21	nt	-5%	-22%
O=C(NCCCN1CCN(c2ccccc2F)CC1)c1ccc2nc(CCc3ccccc3)oc2c1	-24%[46.1 µM]	-101*	nt	?	nt
COc1ccc(NC(=O)CCOc2cc(C)ccc2C)cc1S(=O)(=O)N1CCCCC1	?	-62*	?	?	?
COc1ccc(C(C)(C)C)cc1S(=O)(=O)n1ccnc1C	?	-70*	-3%	46%	-30%
CCn1c(SCC(=O)N2CCCCCC2)nc2c(c1=O)SCC2	-10%	12	15%	-13%	nt
COc1ccccc1NS(=O)(=O)c1cc(NC(=O)C(C)NC(N)=O)ccc1N1CCCC1 (stereo not drawn)	nt	0	nt	56%	?
CC1CCCC(NC(=O)CSc2ccc(F)cc2)C1C (stereo not drawn)	?	12	9%	10%	11%
COc1cccc(/C=N/Nc2ncnc(N)c2[N+](=O)[O-])c1OC	8.2µM*	nt	?	-40%	-12%
COc1cc2c3nc4n(c(=O)c3n(CC(=O)NCC3CCCO3)c2cc1OC)CCS4 (stereo not drawn)	13%	-92*	4%[46.1 µM]	-12%	25%
O=C(Cc1sc(-c2ccccc2Cl)nc1-c1ccccc1)Nc1ccccc1	?	-90*	?	?	-5%
CSc1nc(N(C)NC(=O)c2ccc(Cl)cc2)c2ccccc2n1	?	-65*	?	0%	?
Cc1ccc(S(=O)(=O)N2CCCCC2)cc1NC(=O)CSCC(=O)O	4%	-19	18%[46.1 µM]	3%	6%
CCc1nnc(SCC(=O)Nc2ccccc2)n1CC1CCCO1 (stereo not drawn)	2%	?	3%	-21%	nt
CC(=O)N1CCN(C(=O)c2[nH]c(C(F)(F)F)nc2-c2ccccc2)CC1	nt	22	nt	-21%	nt
Cc1cc(OC(C)C(=O)N2CCN(c3ccc(F)cc3)CC2)c2c(C)cc(=O)oc2c1 (stereo not drawn)	nt	-16	nt	?	20%
CCN(CC)CCNC(=O)c1ccc(NC(=O)c2ccc3c(c2)CCC3)cc1	nt	55	nt	5%	11µM*
CSc1nnc(-c2cc3c(s2)-c2ccccc2CC3)o1	-23%	176	0%	0%	2.5µM*
O=C(/C=C/c1ccccc1)N1CCC(N2CCC(C(=O)N3CCOCC3)CC2)CC1	1%	1	-14%[46.1 µM]	22%	2%
N#Cc1c(Br)n(C2OC(CO)C(O)C2O)c2ncnc(N)c12 (stereo not drawn)	?	-95*	?	8%	?
